Assay results as given in PubChem BioAssay (NCI).
About 83,000 compounds went through this panel and 20% of them were active in at least one assay; those are over-represented in the sample as a whole.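 Percent growth is the endpoint: 0 to 100 indicates growth inhibition (40 means 60% inhibition), 0 means no net growth, and negative values indicate cell death.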 A number with no mark means an inactive call. The source made the active and inactive calls. The calls were made as follows: active = growth percent below 10; inactive = the rest.

What was measured:
Test in all cases: NCI-60 one-dose screen, 48 h (100 = growth as untreated, 0 = no growth, -100 = all killed)
SK-MEL-2 melanoma = conditions: 10 µM unless noted
SN12C renal = conditions: 10 µM unless noted
UO-31 renal = conditions: 10 µM unless noted
ACHN renal = conditions: 10 µM unless noted
A498 renal = conditions: 10 µM unless noted
CCRF-CEM leukemia = conditions: 10 µM unless noted
MOLT-4 leukemia = conditions: 10 µM unless noted
SR leukemia = conditions: 10 µM unless noted
RPMI-8226 leukemia = conditions: 10 µM
OVCAR-8 ovarian = conditions: 10 µM unless noted
OVCAR-5 ovarian = conditions: 10 µM unless noted
OVCAR-4 ovarian = conditions: 10 µM unless noted
SK-OV-3 ovarian = conditions: 10 µM
IGROV1 ovarian = conditions: 10 µM unless noted
OVCAR-3 ovarian = conditions: 10 µM unless noted
HS 578T breast = conditions: 10 µM unless noted
NCI/ADR-RES ovarian = conditions: 10 µM unless noted
CAKI-1 renal = conditions: 10 µM unless noted
EKVX NSCLC = conditions: 10 µM unless noted
TK-10 renal = conditions: 10 µM unless noted

Row | SMILES | growth (SK-MEL-2 melanoma) | growth (SN12C renal) | growth (UO-31 renal) | growth (ACHN renal) | growth (A498 renal) | growth (CCRF-CEM leukemia) | growth (MOLT-4 leukemia) | growth (SR leukemia) | growth (RPMI-8226 leukemia) | growth (OVCAR-8 ovarian) | growth (OVCAR-5 ovarian) | growth (OVCAR-4 ovarian) | growth (SK-OV-3 ovarian) | growth (IGROV1 ovarian) | growth (OVCAR-3 ovarian) | growth (HS 578T breast) | growth (NCI/ADR-RES ovarian) | growth (CAKI-1 renal) | growth (EKVX NSCLC) [%] | growth (TK-10 renal)
1 | C=CC(=O)N1CC2(CC(n3nc(-c4ccc(Oc5ccccc5)cc4)c4c(N)ncnc43)C2)C1 | 28.6% | 17.1% | 15.2% | 5.33% (active) | -71.7% (active) | 54.3% | 17% | 31.5% | 41% | 28.7% | 54.8% | 27.4% | 5.31% (active) | 10.7% | 30.9% | -11.6% (active) | 41.6% | – | – | –
2 | CCCCCCCCCCCC(=O)[O][Sn]([CH2]CCC)([CH2]CCC)[CH2]CCC | -90.5% (active) | -93.5% (active) | -97.9% (active) | -95.2% (active) | -86% (active) | – | -27% (active) | -42.7% (active) | -34% (active) | -81.4% (active) | -96.9% (active) | -98.5% (active) | -100% (active) | -77.1% (active) | -97.5% (active) | -20.2% (active) | -80.5% (active) | -97.8% (active) | – | –
3 | Cc1ccc2nc(NC(=O)CSC(=S)N3CCN(Cc4ccccc4)CC3)sc2c1 | – | -1% (active) | -43.4% (active) | -2.52% (active) | -3.21% (active) | – | 6.71% (active) | 11.1% | 8.2% (active) | 0.825% (active) | -36.3% (active) | 12.6% | -44.7% (active) | -39.8% (active) | -90.4% (active) | -0.695% (active) | – | -20.8% (active) | 72.5 | -36.4% (active)
4 | COc1c(Cl)ccc2c(-c3nc4cc(Cl)c(F)cc4s3)cc(=O)oc12 | 37.7% | 96.3% | -88.8% (active) | 47.8% | – | -68% (active) | 44.3% | 23.2% | 49% | 62.5% | 96.5% | – | 104% | -59.8% (active) | 75.5% | 100% | 33% | 34.4% | – | –
5 | NC(=S)N/N=C1\c2ccccc2-c2c(F)c(F)c(F)c(F)c21 | – | 70.6% | 68.9% | 65.7% | 105% | – | -18% (active) | 2.57% (active) | 67.1% | 39.6% | 108% | 56.5% | 98.8% | 20.8% | 61.6% | 107% | 10.2% | 78.3% | 87.3 | 116%
6 | C=C1CC[C@@H]2[C@@](C)(CCC[C@]2(C)C(=O)O)[C@@H]1CC[C@H](CO)CCO | – | 103% | 79.5% | 106% | 107% | 102% | 88.2% | 85.2% | 113% | 104% | 108% | 99% | 102% | 99% | 76.4% | 107% | 104% | 101% | 108 | 99.4%
7 | CC(=O)OC[C@H](O)[C@@]1(O)CC[C@H]2[C@@H]3CCC4=CC(=O)CC[C@]4(C)[C@H]3[C@@H](O)C[C@@]21C | – | 85.9% | 78% | 111% | 112% | – | 89% | 99.9% | 89.8% | 98.5% | 96.6% | 105% | 90.8% | 111% | 108% | 114% | 102% | 85.5% | 87.3 | 112%
8 | FCOC(C(F)(F)F)C(F)(F)F | – | 113% | 87% | 104% | – | 101% | 97.3% | 86.2% | – | 107% | 103% | 121% | 98% | 111% | 107% | 107% | 106% | 98.5% | 107 | 91.1%
9 | C=CC(=O)N1CC2(CCC(n3nc(-c4ccc(Oc5ccccc5)cc4)c4c(N)ncnc43)CC2)C1 | -89.7% (active) | -10.7% (active) | -63.7% (active) | -83.6% (active) | – | – | -28.2% (active) | -23.2% (active) | -56% (active) | -36.5% (active) | -0.902% (active) | -10.7% (active) | -24.6% (active) | -51.2% (active) | -36.6% (active) | -35.5% (active) | – | -75.1% (active) | – | –
10 | NC(=O)c1cc(Cl)ccc1NC(=O)COc1ccccc1 | 49.7% | 64.3% | 58.3% | 58.4% | – | 23.2% | 34.7% | 23% | 44.5% | 60.1% | 80.5% | 101% | 62.8% | 54.5% | 27.2% | 54.7% | 31.4% | – | – | –
11 | Cc1ccc(S(=O)(=O)N(c2ccc(Cl)cc2)c2ccc(Br)cc2C(=O)O)cc1 | 107% | 99.4% | 91.4% | 105% | – | 102% | 98.5% | 104% | 108% | 101% | 101% | 116% | 112% | 109% | 120% | 102% | 115% | 102% | – | –
12 | Oc1ccccc1/C=N/Nc1nc2ccccc2s1 | – | 48.8% | 19.7% | 43.1% | 78.3% | – | 41.2% | 43.7% | – | 57.3% | 91.8% | 19.9% | 57.5% | – | 13.8% | 65.2% | – | 7.12% (active) | 61.9 | 95.1%
13 | O=C(CC(O)c1ccccc1)Nc1ccccn1 (configuration not stated) | – | 93.1% | 77.1% | 111% | 102% | 88.9% | 79% | 86.9% | 93.8% | 100% | 104% | 97.1% | 94% | 108% | 108% | 106% | 106% | 87.8% | 97 | 97.9%
14 | O=C1N/C(=C\c2ccccc2)c2ncccc21 | – | 100% | 69% | 103% | 123% | 97.7% | 80.7% | 76.4% | 106% | 110% | 118% | 95.5% | 89.9% | 92.3% | 99.2% | 120% | 103% | 93.6% | 93.1 | 121%
15 | Cn1c2ccc(Cl)cc2c2nn(C(=O)c3ccccc3)c(=O)nc21 | 100% | 103% | 71.9% | 95.2% | 112% | 96% | 99% | 93% | 106% | 101% | 99.5% | 114% | 114% | 110% | 111% | 104% | 106% | – | – | –
16 | CCOc1ccc(/C=N\N2CCCCCC2)cc1OCC | 103% | 82.7% | – | 88.7% | – | 102% | 106% | 89.6% | 83.4% | 101% | 95% | – | 91.6% | – | 104% | 120% | – | 90.8% | – | 97.7%
17 | COc1cc(/C=C/C(=O)CC(=O)/C=C/c2cc(Br)c(OC)c(OC)c2)cc(Br)c1OC | – | 96.6% | 87.9% | 109% | 98.4% | 114% | 71.5% | 49.6% | 116% | 102% | 99.1% | 103% | 96.6% | 109% | 102% | 113% | 99.3% | 105% | 105 | 109%
18 | Cc1ccc(S(=O)(=O)N2CCc3ccc(O)c4c3C2Cc2cc(Cl)ccc2-4)cc1 (configuration not stated) | – | 91.9% | 48.8% | – | 47.5% | 94% | 74.4% | 18.9% | 93.8% | 75.4% | 99% | 70.3% | 70% | 57.6% | -3.87% (active) | 62.8% | – | 56.1% | 99.6 | 69.1%
